# Screening data (PubChem BioAssay)
# Shown are actives, neighbours in structure and some others; about 3.5% of the full set was active somewhere.
# BoNT-F LC inh: inhibitors of Botulinum neurotoxin F light chain protease. Multiplex microsphere protease cleavage assay, flow cytometry. inhibition, % at 10 µM. 360,000 tested, 0.22% active. AID 588497; in the data active means inhibition above about 35%, passing the limit was not always enough; inconclusive means no clear call, values can overlap the other calls
# BoNT-A LC inh2: blocks Botulinum neurotoxin A light chain protease; multiplex microsphere protease substrate cleavage, flow cytometry; inhibition, % at 10 µM; 360,000 tested, 0.17% active; AID 588499
# Anthrax LF inh2: anthrax lethal factor protease inhibition; P15917; multiplex microsphere protease cleavage assay, LF; inhibition, % at 10 µM; 360,000 tested, 0.12% active
# Target sequence (P15917 whole entry, looked up): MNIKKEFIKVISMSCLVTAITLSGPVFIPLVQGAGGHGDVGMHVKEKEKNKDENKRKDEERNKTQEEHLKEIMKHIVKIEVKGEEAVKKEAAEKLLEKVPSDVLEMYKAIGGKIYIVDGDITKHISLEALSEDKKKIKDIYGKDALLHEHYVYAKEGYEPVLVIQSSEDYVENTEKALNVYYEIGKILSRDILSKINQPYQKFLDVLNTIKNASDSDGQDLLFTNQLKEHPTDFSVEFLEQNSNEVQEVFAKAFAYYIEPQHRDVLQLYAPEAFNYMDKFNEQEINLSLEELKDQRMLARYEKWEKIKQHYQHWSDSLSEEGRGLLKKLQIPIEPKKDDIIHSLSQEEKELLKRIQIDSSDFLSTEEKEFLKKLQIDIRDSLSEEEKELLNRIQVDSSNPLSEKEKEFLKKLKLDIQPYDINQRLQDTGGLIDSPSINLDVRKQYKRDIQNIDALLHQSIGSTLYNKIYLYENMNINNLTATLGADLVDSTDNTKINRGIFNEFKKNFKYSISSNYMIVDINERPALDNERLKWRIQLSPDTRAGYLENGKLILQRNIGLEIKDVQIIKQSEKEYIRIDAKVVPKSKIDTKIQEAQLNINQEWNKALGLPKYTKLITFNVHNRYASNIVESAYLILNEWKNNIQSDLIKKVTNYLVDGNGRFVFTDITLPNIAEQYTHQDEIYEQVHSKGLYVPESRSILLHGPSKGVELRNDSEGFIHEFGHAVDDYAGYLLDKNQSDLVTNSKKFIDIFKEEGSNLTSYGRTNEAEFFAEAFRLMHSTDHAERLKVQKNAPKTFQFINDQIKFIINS
# Bead autofluor: flagged as autofluorescent in microsphere protease counterscreen; compound autofluorescence counterscreen, microsphere flow cytometry; active compounds read high; fluorescence intensity (test concentration not listed); 360,000 tested, 3.1% active; AID 624483; in the data active means fluorescence intensity above about 16000; inconclusive means no clear call, values can overlap the other calls
# Numbers stand for hits; – = inactive; ? = inconclusive. Unless noted, no stated cut-off is given here; in the data, active means inhibition above about 30%; inconclusive means no clear call, values can overlap the other calls; inactive means below that.
SMILES,BoNT-F LC inh,BoNT-A LC inh2,Anthrax LF inh2,Bead autofluor
N#Cc1ccc(CSc2nnc(-c3ccccc3)n2Cc2ccco2)cc1,–,?,–,24109
O=C(NC(c1ccc(-c2ccccc2)cc1)c1cnccn1)C1CCN(CCN2C(=O)c3ccccc3C2=O)CC1 (stereo unspecified),–,–,–,–
CCOC(=O)CSc1nnc(CSc2nc3sc4c(c3c(=O)[nH]2)CCC4)n1-c1ccccc1,–,–,–,21953
CCN1C(=O)/C(=C\N2CCN(c3ccc(F)cc3)CC2)SC1=S,–,?,–,16210
CCc1cccc(NC(=O)CN2C(=O)NC3(CCCCCCC3)C2=O)c1,–,–,–,–
Cc1ccc(Nc2nc(CSc3nnnn3-c3ccccc3)cs2)cc1,–,–,–,–
CCCCNC(=O)c1cc(C)nc2ccccc12,–,–,–,–
CCOc1cc(C(=O)N2CCN(C/C=C/c3ccccc3)CC2)cc(OCC)c1OCC,–,–,–,–
CCSc1nc(C(F)(F)F)cc(=O)n1-c1ccccc1,–,?,–,20108
CCn1nc(NC(=O)c2ccncc2)c2cc3ccc(C)cc3nc21,–,–,–,20719
CC(C)(NO)/C(=N\O)c1ccccc1,–,–,–,–
Cc1noc(C)c1CSc1nnc(-c2ccccc2)n1N,–,–,–,–
NS(=O)(=O)c1ccc(CCNC(=O)CNC(=O)c2ccccc2F)cc1,–,–,–,–
O=C(COc1ccccc1)Nc1ccc(-c2nnc(-c3ccco3)o2)cc1,–,–,–,–
O=C(CSCC(=O)Nc1cccc2ccccc12)Nc1cccc2ccccc12,–,–,–,–
O=c1ccn([C@@H]2O[C@H](CNCc3cccc4c3sc3ccccc34)[C@@H](O)[C@H]2O)c(=O)[nH]1,–,–,–,–
O=C(NCc1cccnc1)c1cccnc1-c1nc2ccccc2s1,–,–,–,22730
Cc1ccc(CSc2nc3sc(C)c(C)c3c(=O)n2Cc2ccco2)cc1,–,–,–,–
COc1cccc(-c2csc(N3CCN(C(=S)Nc4ccccc4)CC3)n2)c1,–,–,–,–
COc1ccc(CCNC2CC(=O)N(C)C2=O)cc1OC (stereo unspecified),–,–,–,24224
CC(C)(C)OC(=O)NCCCCCc1nnc(SCC(=O)Nc2cccc(Cl)c2)o1,–,–,–,16480
O=C(Nc1ccon1)c1ccc2c(c1)OCO2,–,?,–,16433
CC(C)c1ccccc1N1CC(C(=O)O)CC1=O (stereo unspecified),–,–,–,21241
C=CCc1cc(C=O)cc(OC)c1OCc1c(Cl)cccc1Cl,–,?,–,24171
COc1ccc(CN2CCOCC2)cc1Br,–,?,–,23516
SMILES,BoNT-F LC inh,BoNT-A LC inh2,Anthrax LF inh2,Bead autofluor
COc1ccc(NC(=O)c2oc3ccccc3c2NC(=O)c2ccc3c(c2)OCO3)cc1,–,–,–,22577
Cc1ccc(NC(=O)CCC(=O)OCC(=O)c2ccc(Oc3ccc([N+](=O)[O-])cc3)cc2)c(C)c1,–,–,–,17075
CC1C(=O)N(Cc2cn(CCC3OCCO3)nn2)CCS(=O)(=O)N1Cc1ccc(-c2ccc(Cl)c(Cl)c2)cc1 (stereo unspecified),–,–,–,–
COn1c(SCc2ccc(Cl)cc2)nc2ccccc2c1=O,–,?,–,22710
O=C(CN1C(=O)COc2ccccc21)N(Cc1ccccc1)Cc1ccccn1,–,?,–,22246
CCSc1nnc([C@H](Cc2ccccc2)NC(=O)OC(C)(C)C)o1,–,–,–,23861
CCOC(=O)CC(=O)CSc1ccc2nnc(-c3ccc(C)cc3)n2n1,–,–,–,22080
CN(C)S(=O)(=O)N1CCN(c2ccccc2)CC1,–,–,–,–
CCCNC(=O)C1(C)CCN(Cc2ccc(-c3ccccc3)o2)C1 (stereo unspecified),–,–,–,–
COc1cccc(OC)c1OCCCSc1nc(C)cc(=O)[nH]1,–,–,–,22471
Cc1cc(N)ccc1N1CCCC1,–,–,–,–
Cc1ccc(N2CSC3=C(C#N)C(c4cccs4)CC(=O)N3C2)cc1 (stereo unspecified),–,–,–,–
CCOC(=O)c1c(-c2ccccc2)oc2ccc(OCC)cc12,–,–,–,–
CCC(NS(=O)(=O)c1ccc(OC)cc1)C(=O)O (stereo unspecified),–,–,–,–
CCN1C/C(=C/c2ccc(N3CCOCC3)cc2)C(=O)/C(=C/c2ccc(N3CCOCC3)cc2)C1,–,37,–,–
CCOC(=O)C1CCN(Cc2ccc(F)cc2)CC1,–,–,–,16511
O=[N+]([O-])/C=C/c1cn(Cc2ccc(F)cc2)c2ccccc12,–,37.5,31.2,–
COc1ccc(CNC(=O)c2cc(-c3cccs3)on2)cc1,–,–,–,–
O=C(Nc1ccc(S(=O)(=O)Nc2ncccn2)cc1)c1ccc(Br)cc1,–,–,–,–
O=C(Nc1cccs1)Nc1nnc([C@@H]2C[C@H](O)[C@@H](CO)O2)s1,–,–,–,–
COc1cc(-c2nc(-c3ccccc3)c(-c3cccs3)[nH]2)cc(OC)c1O,–,–,–,24448
CCOc1ccc(S(=O)(=O)NCCC2=CCCCC2)c2ccccc12,–,?,–,24639
CC1(C)CC(=O)C=C(NCc2ccccc2)C1,–,–,–,–
NC(=O)c1nn(-c2cccc(Cl)c2)c(=O)cc1O,–,–,–,16281
Cc1cc(N2CCCC2)c(C)cc1C=O,–,–,–,22088
SMILES,BoNT-F LC inh,BoNT-A LC inh2,Anthrax LF inh2,Bead autofluor
O=C(Nc1cc(S(=O)(=O)N2CCOCC2)ccc1Cl)c1ccncc1,–,–,–,–
O=S(=O)(c1ccccc1)N1CCN(C2CCN(Cc3ccccc3)CC2)CC1,–,–,–,–
CC(=O)Nc1ccc2oc(-c3cc(F)c(F)cc3Cl)nc2c1,–,–,–,–
COC(=O)c1ccccc1NC(=S)NC(=O)COc1ccc(C(C)C)cc1,–,–,–,–
O=C(Nc1ncc(Cc2ccccc2)s1)c1cccs1,–,–,–,–
COc1ccc2c(=O)c3c(=O)n(Cc4ccco4)c(-c4ccccc4)nc3oc2c1,–,–,–,–
COc1ccc(C2C(=O)N(C3CCCCCC3)CC(=O)N2Cc2ccccc2)cc1OC (stereo unspecified),–,–,–,19721
CC(C)(C)OC(=O)N[C@@H](Cc1ccccc1)c1nnc(SCC(=O)c2ccc(Cl)cc2)o1,–,–,–,19238
Clc1ccc(Sc2oc(/C=N/n3cnnc3)cc2Br)cc1,–,–,–,19698
COC(=O)C1=C(C)N=C2SCCC(=O)N2C1c1ccc(OC(=O)c2ccco2)cc1 (stereo unspecified),–,–,–,–
COc1ccc(C2C(=O)N(C3CCCCC3)CC(=O)N2Cc2ccco2)cc1 (stereo unspecified),–,?,–,20572
COc1ccc(C(=O)Nn2c(SCC(=O)N3CCC(C)CC3)nc3ccccc3c2=O)cc1,–,?,–,20975
CC(=O)NC(c1ccccc1)c1nc(-c2cccc(C#N)c2)cs1 (stereo unspecified),–,–,–,–
